Assay [1] can be described thus: NCI Yeast Anticancer Drug Screen. Data for the rad50 strain (AID 155).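 Further: 0% = growth of vehicle-only cultures of the same strain.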 As to conditions: S. cerevisiae rad50 strain growth inhibition; at 50.0 µM; hits give high values. In short, it runs like this:
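Readout: growth inhibition relative to vehicle-treated cultures. Compound exposure was carried out in a genetically defined yeast strain deficient in DNA damage repair.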

A short description of assay [2]: NCI Yeast Anticancer Drug Screen. Data for the mec2-1 strain (AID 157). Conditions: S. cerevisiae mec2-1 strain, at 50.0 µM, hits give high values. Put shortly:
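Yeast mec2-1 mutant treated with compound. Readout: growth inhibition vs vehicle controls.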

A short description of assay [3]: NCI Yeast Anticancer Drug Screen. Data for the sgs1 mgt1 strain (AID 161).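 Further: 0% = growth of cultures given vehicle only.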 As to conditions: S. cerevisiae sgs1 mgt1 strain, at 50.0 µM, hits give high values. In short, it runs like this: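 Inhibition of yeast growth, normalised to vehicle-treated controls, is reported for a strain bearing genetic alterations in DNA damage repair.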
Assay [4] is described as follows: NCI Yeast Anticancer Drug Screen. Data for the cln2 rad14 strain (AID 165).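 Further: 0% = growth equal to vehicle treated cultures.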 As to conditions: S. cerevisiae cln2 rad14 strain, at 50.0 µM, hits give high values. In short, it runs like this: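 cln2 rad14 yeast strain; compound exposure; growth inhibition read vs vehicle controls.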
Assay [5] is described as follows: NCI Yeast Anticancer Drug Screen. Data for the bub3 strain (AID 167). As to conditions: S. cerevisiae bub3 mutant strain, at 50.0 µM, hits give high values. Put shortly: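 Readout: yeast growth inhibition, expressed relative to vehicle-only wells. The test organism is a mutant strain from a panel with lesions in DNA repair or checkpoint genes.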
Assay [6] can be described thus: NCI Yeast Anticancer Drug Screen. Data for the mlh1 rad18 strain (AID 175). Conditions: S. cerevisiae mlh1 rad18 strain growth inhibition; at 50.0 µM; hits give high values. Put shortly: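 Yeast w/ defined DNA-repair lesions; compound exposure; growth vs vehicle controls → % inhibition.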

About 79,000 compounds went through this panel and 15% of them were active in at least one assay; those are over-represented in the sample as a whole. A number with no mark means an inactive call. The source made the active and inactive calls. No stated cut-off is given here; in the data, active means growth inhibition above about 70%; inactive means the rest.

Regarding `O=P(CCCCBr)(NCc1ccccc1)c1ccccc1` (stereo unspecified), the growth inhibition in assay [1] is 5.25%; in assay [2], 7.85%; in assay [3], 15.9%; in assay [4], -19.9%; in assay [5] it was 14.8%; in assay [6], 13.2%.
On to `CN1CC(O)C(C(=O)NC23CC4CC(CC(C4)C2)C3)C1` (stereo unspecified), for which the growth inhibition was 30.8% in assay [1]; 4.15% in assay [2]; 11.8% in assay [3]; 14.1% in assay [4]; 10.4% in assay [5]; 30.2% in assay [6].
Regarding `COC(=O)C(NC(=O)C(=O)NC(C(=O)OC)C(C)(C)S)C(C)(C)S` (stereo unspecified), the growth inhibition in assay [1] is 3.85%; in assay [2] it was -9.1%; in assay [3] it was -2.3%; in assay [4], -12.7%; in assay [5], -5%; in assay [6], 4.25%.
For `CO[C@H]1C[C@H]2[C@@H]3CCC4=CC(=O)CC[C@]4(C)[C@H]3CC[C@]2(C)[C@@]1(O)C(=O)CO`, the growth inhibition in assay [1] is -7.35%; in assay [2], -9.25%; in assay [3] it was -17%; in assay [4], -14.9%; in assay [5], -11.7%; in assay [6], -27.6%.
In the case of `COc1ccc(N2CCN(CC(O)COc3ccc(Cl)cc3)CC2)cc1` (stereo unspecified), the growth inhibition in assay [1] is 70.8% (active); in assay [2] it was 18.9%; in assay [3] it was 75% (active); in assay [4], 14.9%; in assay [5] it was 13.8%; in assay [6], 28.5%.
With `CCN(C=O)c1ccccc1`, the growth inhibition in assay [1] is 15.7%; in assay [2] it was -7.55%; in assay [3], -6.95%; in assay [4], -0.8%; in assay [5], 5.95%; in assay [6] it was 6.55%.
Regarding `O=c1[nH]c(=O)n(C2CC(O)C(CO)O2)cc1/C=C/Br` (stereo unspecified), the growth inhibition in assay [1] is -17.9%; in assay [2], -9.25%; in assay [3], -8.95%; in assay [4] it was -5.4%; in assay [5], 7.35%; in assay [6] it was -18.1%.
Turning to `OCc1ccncc1`, the growth inhibition was -5.85% in assay [1]; -13.2% in assay [2]; -9.65% in assay [3]; -47.4% in assay [4]; 10.4% in assay [5]; -2.05% in assay [6].
In the case of `O=C1CCSSCCC(=O)NCCCN1`, the growth inhibition in assay [1] is 1%; in assay [2], -5.3%; in assay [3] it was -24.4%; in assay [4], 15.2%; in assay [5] it was -24.1%; in assay [6], -6.3%.
As for `C(=NC12CC3CC(CC(C3)C1)C2)C1CCCCC1`, the growth inhibition is -17.1% in assay [1]; -24.8% in assay [2]; 0.05% in assay [3]; 3% in assay [4]; 4.8% in assay [5]; -2.5% in assay [6].
`CCC(O)CN(C)C` (stereo unspecified): the growth inhibition in assay [1] is 8%; in assay [2] it was -4.6%; in assay [3], 6.65%; in assay [4] it was -13.4%; in assay [5], 0.85%; in assay [6], 3.45%.
For `COC(=O)Nc1ccc(NC(=O)c2cscn2)c(NC(=O)OC)n1`, the growth inhibition in assay [1] is 1.55%; in assay [2], 2.7%; in assay [3] it was -2.3%; in assay [4], -4.05%; in assay [5], 5.75%; in assay [6] it was -3.45%.
`CCCCCN(CCCCC)CC(O)c1ccc2cc3c(nc2c1)CCCC3` (stereo unspecified): the growth inhibition in assay [1] is 6.2%; in assay [2] it was 10.2%; in assay [3], 26.9%; in assay [4], 5.25%; in assay [5], -7.2%; in assay [6], 1.5%.
On to `COC(OC)c1cccc2c1C1(O)CCC3(CC21)OCCCCO3` (stereo unspecified), for which the growth inhibition was -9.35% in assay [1]; -26.4% in assay [2]; -42.5% in assay [3]; -11.6% in assay [4]; -42.9% in assay [5]; -23.1% in assay [6].
As to `NNc1nc2ccc([N+](=O)[O-])cc2s1`, the growth inhibition was 13.7% in assay [1]; -8.55% in assay [2]; -1% in assay [3]; -22% in assay [4]; -9.75% in assay [5]; 22.2% in assay [6].
Consider `O=C(NCCCCN1CCCC1)C(c1cc2ccccc2s1)C1CCCCC1` (stereo unspecified), for which the growth inhibition in assay [1] was 20.1%; in assay [2] it was 9.25%; in assay [3], 42.2%; in assay [4] it was 4.25%; in assay [5], 24.2%; in assay [6], 33.1%.
As to `COc1ccc(/C(C)=N/NC(=O)c2ccncc2)c(OC)c1`, the growth inhibition in assay [1] is -7.85%; in assay [2], -20.6%; in assay [3], -29.2%; in assay [4], -29.4%; in assay [5], -42.6%; in assay [6], -33.1%.
Take `O=[N+]([O-])c1ccc(N/N=C2/C(=C/c3cccc4ccccc34)CCc3ccccc32)c([N+](=O)[O-])c1`: the growth inhibition in assay [1] is -13.6%; in assay [2] it was -16.3%; in assay [3], -20.8%; in assay [4] it was -32.5%; in assay [5] it was 37.5%; in assay [6], -19.6%.
As for `[Cl][Ge]([Cl])([c]1ccccc1)[c]1ccccc1`, the growth inhibition in assay [1] was 29.1%; in assay [2] it was 20.9%; in assay [3], 29.1%; in assay [4], 12.8%; in assay [5] it was 43%; in assay [6] it was 29.1%.
As to `Cc1ccc([N+](=O)[O-])cc1N=C=O`, the growth inhibition in assay [1] is -38.5%; in assay [2], -43.9%; in assay [3], -31.1%; in assay [4], -34%; in assay [5], -32.8%; in assay [6], -56.3%.
With `COc1ccc(C2=CSC3=NC(C)(C)CC(C)=NN23)cc1`, the growth inhibition in assay [1] was -16.8%; in assay [2], -8.2%; in assay [3], 7.35%; in assay [4] it was 29.2%; in assay [5], 9.25%; in assay [6] it was -1.75%.

The values above are taken from PubChem BioAssay (NCI).
